Data from PubChem BioAssay (NCATS).
Values without a mark were called inactive. For some of these results: Measured potencies and affinities stand elsewhere. The source made the active and inactive calls. How the calls were made is not given here.

Legend:
[1] = Ebola virus entry assay, green fluorescence channel
[2] = Ebola virus entry assay, blue channel fluorescence
[3] = Ebola virus entry assay, ratio channel
[4] = Ebola virus entry assay, green channel fluorescence
[5] = Ebola virus entry assay, reporter ratio channel; Channel type: primary
Wherever efficacy is given: 0% is about no effect.

| SMILES | efficacy [1] [%] | AC50 [2] | AC50 [3] | outcome [4] | AC50 [5] | outcome [3] | outcome [2] | outcome [5] |
| --- | --- | --- | --- | --- | --- | --- | --- | --- |
| C#C[C@]1(O)CC[C@H]2[C@@H]3CCc4cc(O)ccc4[C@H]3CC[C@@]21C | -19.9 | 11.2 µM (active) | 11.2 µM (active) | inactive | 11.2 µM (active) |  |  |  |
| Cc1c(C)n(CCN(C)C)c2ccc(C(=O)OCCN(C)C)cc12 | -26.4 | 2.24 µM (active) | 2.51 µM (active) | inactive | 2.51 µM (active) |  |  |  |
| Clc1ccc(C(Cn2ccnc2)OCc2ccsc2Cl)c(Cl)c1 (stereo not given) | 49.7 | 10 µM (active) | 8.91 µM (active) | inactive | 8.91 µM (active) |  |  |  |
| CC(C)(C)CC(C)(C)c1ccc(O)c(Cc2ccc(Cl)cc2Cl)c1 | 12.2 | 22.4 µM (active) | 14.1 µM (active) | inactive | 14.1 µM (active) |  |  |  |
| CN(Cc1cc(Br)cc(Br)c1N)C1CCCCC1 | 17.3 | 22.4 µM (active) | 20 µM (active) | inactive | 20 µM (active) |  |  |  |
| CC1(C)O[C@@H]2C[C@H]3[C@@H]4CCC5=CC(=O)CC[C@]5(C)[C@@]4(F)[C@@H](O)C[C@]3(C)[C@]2(C(=O)CCl)O1 | 53.9 | 12.6 µM (active) | 10 µM (active) | inactive | 10 µM (active) |  |  |  |
| COc1ccccc1N1CCN(CCCNc2cc(=O)n(C)c(=O)n2C)CC1 | 43.6 | 28.2 µM (active) |  | inactive | 39.8 µM (active) | inactive |  |  |
| CO/N=C(/C(=O)N[C@@H]1C(=O)N2C(C(=O)O)=C(Cn3nnc(C)n3)CS[C@H]12)c1csc(N)n1 | 14.5 |  |  | inactive |  | inactive | inactive | inactive |
| CC[C@H](NC(C)C)[C@H](O)c1ccc(O)c2[nH]c(=O)ccc12 | -13.2 |  |  | inactive |  | inactive | inactive | inactive |
| Oc1ccc(Cl)cc1Sc1cc(Cl)ccc1O | -28.7 | 10 µM (active) | 15.8 µM (active) | inactive | 15.8 µM (active) |  |  |  |
| CCc1cc(Cl)c(OC)c(C(=O)NC[C@@H]2CCCN2CC)c1O | 38.6 | 31.6 µM (active) | 20 µM (active) | inactive | 20 µM (active) |  |  |  |
| CN(Cc1ccc(C(C)(C)C)cc1)Cc1cccc2ccccc12 | -29.5 | 35.5 µM (active) |  | inactive | 39.8 µM (active) | inactive |  |  |
| CCN(CC)CCOc1ccc2c(c1)C(=O)c1cc(OCCN(CC)CC)ccc1-2 | 9 | 1.41 µM (active) | 1.41 µM (active) | inactive | 1.41 µM (active) |  |  |  |
| O=C(/C=C/c1ccc(O)c(O)c1)O[C@@H]1C[C@@](OC(=O)/C=C/c2ccc(O)c(O)c2)(C(=O)O)C[C@@H](O)[C@@H]1O | 21.8 | 28.2 µM (active) | 20 µM (active) | inactive | 20 µM (active) |  |  |  |
| Cc1c(N)cccc1C(F)(F)F | 32.5 |  |  | inactive |  | inactive | inactive | inactive |
| CC[C@H]1CN2CCc3cc(OC)c(OC)cc3[C@@H]2C[C@@H]1C[C@H]1NCCc2cc(OC)c(OC)cc21 | 58.8 | 17.8 µM (active) | 17.8 µM (active) | inactive | 17.8 µM (active) |  |  |  |
| O=C(Nc1ccc([N+](=O)[O-])cc1Cl)c1cc(Cl)ccc1O | 35.2 | 0.891 µM (active) | 1 µM (active) | inactive | 1 µM (active) |  |  |  |
| C=C[C@@]1(C)CC(=O)[C@]2(O)[C@@]3(C)[C@@H](O)CCC(C)(C)[C@@H]3[C@H](O)[C@H](OC(C)=O)[C@@]2(C)O1 | 10.9 | 10 µM (active) |  | inactive |  | inactive |  | inactive |
| C=CCOc1cc(Cl)ccc1C(=O)NCCN(CC)CC | -28.4 | 14.1 µM (active) | 15.8 µM (active) | inactive | 15.8 µM (active) |  |  |  |
| CCCOc1ccc(C(=O)OCCN(CC)CC)cc1N | 35 | 39.8 µM (active) | 22.4 µM (active) | inactive | 22.4 µM (active) |  |  |  |
| CN(C)CCN1C(=O)c2ccccc2N(C)c2ccccc21 | -25.3 | 39.8 µM (active) |  | inactive | 39.8 µM (active) | inactive |  |  |
| O=c1oc2c(O)c(O)cc3c(=O)oc4c(O)c(O)cc1c4c23 | 33.8 | 11.2 µM (active) | 11.2 µM (active) | inactive | 11.2 µM (active) |  |  |  |
| CCN(CC)CCSC(=O)C(c1ccccc1)c1ccccc1 | -29.7 | 31.6 µM (active) |  | inactive | 39.8 µM (active) | inactive |  |  |
| CC1=C(C(=O)O)N2C(=O)[C@@H](NC(=O)[C@H](N)C3=CCC=CC3)[C@H]2SC1 | -21.8 |  |  | inactive |  | inactive | inactive | inactive |
| CC(C)OC(=O)C(C(=O)OC(C)C)=C1SC=CS1 | -38.6 | 39.8 µM (active) |  | inactive |  | inactive |  | inactive |
| CN(C)CCN(Cc1cccs1)c1ccccn1 | 21.2 | 31.6 µM (active) | 17.8 µM (active) | inactive | 17.8 µM (active) |  |  |  |
